Source: PubChem BioAssay AID1211 (NMMLSC, 2008)
A number with no mark means an inactive call. Activity calls are given as the source filed them. How the calls were made is not given here.

Each compound was assayed against Estrogen receptor (Homo sapiens) (UniProt P03372) (assay: displacement of fluorescent estrogen from ERalpha – cell-based, Cos7 ERalpha-GFP, flow cytometry, primary screen (AID 1211;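 further: 0% = DMSO vehicle wells and 100% = no E2-Alexa633 signal left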)). Conditions: fluorescent ligand competition, at 10 µM, hits give high values.
Sequence of Estrogen receptor (Homo sapiens) (P03372 whole entry, looked up): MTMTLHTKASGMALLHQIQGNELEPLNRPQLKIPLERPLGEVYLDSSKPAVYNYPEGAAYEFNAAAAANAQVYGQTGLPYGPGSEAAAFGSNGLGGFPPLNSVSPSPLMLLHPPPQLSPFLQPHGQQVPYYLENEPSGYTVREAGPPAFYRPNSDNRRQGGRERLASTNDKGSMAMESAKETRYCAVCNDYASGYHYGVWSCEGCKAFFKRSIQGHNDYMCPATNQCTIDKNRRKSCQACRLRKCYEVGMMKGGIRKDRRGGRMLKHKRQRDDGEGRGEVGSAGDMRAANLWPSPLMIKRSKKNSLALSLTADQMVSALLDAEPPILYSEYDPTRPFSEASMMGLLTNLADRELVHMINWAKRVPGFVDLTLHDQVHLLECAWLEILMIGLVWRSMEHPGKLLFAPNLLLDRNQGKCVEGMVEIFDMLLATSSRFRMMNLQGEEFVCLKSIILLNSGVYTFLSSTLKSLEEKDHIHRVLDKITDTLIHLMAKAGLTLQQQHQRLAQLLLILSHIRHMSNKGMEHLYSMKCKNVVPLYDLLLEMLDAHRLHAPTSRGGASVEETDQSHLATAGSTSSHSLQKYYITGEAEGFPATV

Question: For `COc1ccc(CNC(=O)COC(=O)c2cc(-c3ccco3)nc3ccccc23)cc1`, which inhibition of ligand binding is on record?
Answer: The inhibition of ligand binding was 20%.

Question: `Cc1sc2ncnc(SCC(=O)NC(=O)NCc3ccco3)c2c1C` was tested. Which inhibition of ligand binding did it give?
Answer: Its inhibition of ligand binding is 19%.

Question: How did the inhibition of ligand binding turn out when `COc1cc2c(c([N+](=O)[O-])c1)NC(c1ccc(Br)cc1)C1CC=CC21` (configuration not stated) was run?
Answer: Its inhibition of ligand binding is 0%.

Question: How did the inhibition of ligand binding turn out when `CCCc1cc(=O)oc2c(C)c(OC3CCCCC3=O)ccc12` (configuration not stated) was run?
Answer: The inhibition of ligand binding was 0%.

Question: How did the inhibition of ligand binding turn out when `COc1cccc(-c2[nH]nc3c2C(c2ccoc2)C(C#N)=C(N)O3)c1` (configuration not stated) was run?
Answer: The inhibition of ligand binding was 23%.

Question: `CCCCCCc1cc2c3c(c(=O)oc2cc1OCC(N)=O)CCC3` was tested. Which inhibition of ligand binding did it give?
Answer: Its inhibition of ligand binding is 3%.

Question: Which inhibition of ligand binding does the source give for `CC(=O)Oc1ccc2c(c1)CCC1C2C(O)CC2(C)C(=O)CCC12` (configuration not stated) here?
Answer: Its inhibition of ligand binding is 15%.

Question: Which inhibition of ligand binding does the source give for `CCc1cc2c3c(c(=O)oc2cc1OC)CCCC3` here?
Answer: Its inhibition of ligand binding is 0%.

Question: With `CC(=O)OC1CC2(C)C(=O)CCC2C2CCc3cc(O)ccc3C12` (configuration not stated) as the compound, how does the inhibition of ligand binding read?
Answer: Its inhibition of ligand binding is 23%.

Question: With `CC(=O)c1ccc2c(c1)C1C=CCC1C(c1cccc([N+](=O)[O-])c1)N2` (configuration not stated) as the compound, how does the inhibition of ligand binding read?
Answer: The inhibition of ligand binding was 68% (active).

Question: How did the inhibition of ligand binding turn out when `O=c1oc2cc(O)ccc2c2c1CCC2` was run?
Answer: Its inhibition of ligand binding is 0%.

Question: With `COc1ccc2[nH]c3c(c2c1)CCNC3C1CC=C(C)CC1` (configuration not stated) as the compound, how does the inhibition of ligand binding read?
Answer: The inhibition of ligand binding was 0%.

Question: For `Nc1ccc2nc3n(c(=O)c2c1)CCC3`, which inhibition of ligand binding is on record?
Answer: The inhibition of ligand binding was 34%.

Question: For `CCNC(=O)c1ccc2c(c1)C1C3CCC(C3)C1C(c1ccccc1)N2` (configuration not stated), which inhibition of ligand binding is on record?
Answer: Its inhibition of ligand binding is 66% (active).

Question: Which inhibition of ligand binding does the source give for `COc1ccccc1C1Nc2c(C(=O)O)cccc2C2C3CCC(C3)C12` (configuration not stated) here?
Answer: The inhibition of ligand binding was 19%.

Question: For `O=C1CC(c2ccncc2)c2cc3c(cc2N1)OCCO3` (configuration not stated), which inhibition of ligand binding is on record?
Answer: Its inhibition of ligand binding is 0%.

Question: `Cc1cc(C)c2c(c1)NC(c1cc3c(cc1Br)OCO3)C1CC=CC21` (configuration not stated) was tested. Which inhibition of ligand binding did it give?
Answer: Its inhibition of ligand binding is 79% (active).
